From the supplement of paper PMC6555819

Tests used:
Assay in all cases: PBM binding z-score (relative to random genomic background probes); higher = stronger binding; sequences stand for … in GC…GCGATTGACAGCGTAGAATGAAGG
[1] = tested on: FXR:RXRa (NR concentration 270 nM, RXRa partner concentration 90 nM)
Procedure, shortened: (§1)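 Binding buffer was PBS pH 7.4 with 2% milk, 0.02% Triton X-100, 1 mM DTT, 0.2 mg/mL BSA and 0.4 mg/ml salmon testes DNA. In it, ligand-free nuclear receptor dimers were incubated 1 h on custom Agilent 4×180K protein-binding microarrays carrying double-stranded probes. Antibodies against each partner (one per run) detected binding, and z-scores were calculated against random background probes after regression normalization of scanned fluorescence.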

[2] = tested on: LXRa:RXRa (NR concentration 270 nM, RXRa partner concentration 90 nM)
Procedure, shortened: as §1

[3] = tested on: LXRa homodimer (NR concentration 270 nM)
Procedure, shortened: as §1

[4] = tested on: LXRb:RXRa (NR concentration 270 nM, RXRa partner concentration 90 nM)
Procedure, shortened: as §1

[5] = tested on: LXRb homodimer (NR concentration 270 nM)
Procedure, shortened: as §1

[6] = tested on: PPARa:RXRa (NR concentration 270 nM, RXRa partner concentration 90 nM)
Procedure, shortened: as §1

[7] = tested on: PPARg:RXRa (NR concentration 180 nM, RXRa partner concentration 90 nM)
Procedure, shortened: as §1

[8] = tested on: PPARg:RXRa 270nM:90nM, anti-RXR (NR concentration 270 nM, RXRa partner concentration 90 nM)
Procedure, shortened: as §1

[9] = tested on: PPARg:RXRa 30nM:10nM, anti-RXR (NR concentration 30 nM, RXRa partner concentration 10 nM)
Procedure, shortened: as §1

[10] = tested on: PPARg:RXRa 90nM:30nM, anti-RXR (NR concentration 90 nM, RXRa partner concentration 30 nM)
Procedure, shortened: as §1

[11] = tested on: PPARg:RXRa DBDmut IVT, anti-RXR (DBD mutation: RXRa K156A/R161A, NR concentration 270 nM, RXRa partner concentration 90 nM)
Procedure, shortened: as §1

[12] = tested on: PPARg:RXRa IVT, anti-PPARg (NR concentration 270 nM, RXRa partner concentration 90 nM)
Procedure, shortened: as §1

[13] = tested on: PPARg DBDmut:RXRa IVT, anti-PPARg (DBD mutation: PPARg1 K132A/R137A, NR concentration 270 nM, RXRa partner concentration 90 nM)
Procedure, shortened: as §1

[14] = tested on: PPARg DBDmut IVT, anti-PPARg (DBD mutation: PPARg1 K132A/R137A, NR concentration 270 nM)
Procedure, shortened: as §1

[15] = tested on: PPARg homodimer (NR concentration 180 nM)
Procedure, shortened: as §1

[16] = tested on: PXR:RXRa (NR concentration 270 nM, RXRa partner concentration 90 nM)
Procedure, shortened: as §1

[17] = tested on: PXR homodimer (NR concentration 270 nM)
Procedure, shortened: as §1

[18] = tested on: RARa:RXR (NR concentration 270 nM, RXRa partner concentration 90 nM)
Procedure, shortened: as §1

[19] = tested on: RARa homodimer (NR concentration 270 nM)
Procedure, shortened: as §1

[20] = tested on: RARb:RXRa (NR concentration 270 nM, RXRa partner concentration 90 nM)
Procedure, shortened: as §1

| Sequence | PBM binding z-score [1] | PBM binding z-score [2] | PBM binding z-score [3] | PBM binding z-score [4] | PBM binding z-score [5] | PBM binding z-score [6] | PBM binding z-score [7] | PBM binding z-score [8] | PBM binding z-score [9] | PBM binding z-score [10] | PBM binding z-score [11] | PBM binding z-score [12] | PBM binding z-score [13] | PBM binding z-score [14] | PBM binding z-score [15] | PBM binding z-score [16] | PBM binding z-score [17] | PBM binding z-score [18] | PBM binding z-score [19] | PBM binding z-score [20] |
| --- | --- | --- | --- | --- | --- | --- | --- | --- | --- | --- | --- | --- | --- | --- | --- | --- | --- | --- | --- | --- |
| CCAGACAGGTGAAAGGTAGCTCAGTCTGGTACGC | 0.0731 | -0.0262 | -0.504 | 0.0215 | -1.1 | 2.23 | 3.22 | 4.68 | 2.78 | 4.9 | 2.97 | 1.52 | -1.06 | -0.199 | 0.596 | -0.0966 | -0.482 | 0.905 | -0.063 | 0.738 |
| CCAGACAGGTGAATGGTAACTCAGTCTGGTACGC | -0.448 | -0.493 | -0.271 | -0.246 | -0.723 | 0.129 | 0.419 | 0.128 | -0.647 | -0.216 | 0.897 | 0.735 | -0.452 | -0.717 | 0.288 | -0.4 | -0.302 | -0.379 | -0.0506 | 0.381 |
| CCGACTGGGGCAGAAAGGTTAACATACCATCCGG | 0.257 | 0.795 | 0.102 | 1.32 | -1.1 | 2.45 | 1.92 | 2.76 | 1.1 | 2.38 | 1.78 | 2.39 | -0.202 | -1.36 | 1.53 | 1.19 | -0.126 | 1.95 | 0.0538 | 1.98 |
| TCTTTTAGATCAAGCAGGTTAAGAAAGCCTGAGT | 0.715 | 0.67 | -0.177 | 0.588 | 0.409 | 1.02 | -0.669 | 1.68 | 3.39 | 2.56 | 1.41 | 0.619 | 0.997 | 1.17 | -0.29 | 0.774 | 0.132 | 0.889 | -0.0558 | 0.269 |
| CAAACTAGGTAAAAGGTCAAAGTCGAGCCAACCA | 6.21 | 6.09 | 4.59 | 5.87 | 2.23 | 6.92 | 12.1 | 10.2 | 11 | 11.4 | 7.05 | 7.46 | 2.77 | 1.52 | 3.65 | 5.33 | 1.53 | 6.52 | 2.55 | 4.87 |
| ACTATTAGTTGAGACGAGGGCAACCTATAGGTTG | 0.678 | 0.287 | -0.0979 | 0.142 | 0.336 | 0.29 | 0.636 | -0.0542 | 0.31 | -0.00139 | -0.0527 | 0.486 | 1.43 | 1.25 | 0.36 | 1.39 | 0.585 | 1.09 | 0.942 | 0.936 |
| ATCGAAAGGTCGAGGGTGAGTATACCCACCCGAA | 4.29 | 3.45 | 0.143 | 2.57 | 0.248 | 4.67 | 3.72 | 4.25 | 1.3 | 3.04 | -0.26 | 1.94 | 0.623 | 0.934 | 0.976 | 2.41 | -0.393 | 3.41 | 0.53 | 4.09 |
| ACAGACAGGTGAGTGAAGGAAACTCAGCTGGACG | -0.54 | -0.517 | -0.15 | -0.792 | -0.646 | -1.08 | 0.519 | -0.724 | -0.177 | -0.368 | 0.214 | 0.274 | -0.163 | -1.04 | -0.703 | -0.793 | -0.677 | -0.777 | -0.124 | -0.0129 |
| ATATGTAGGCTATCGGGTCATTCAGTTTGCGCAT | 1.71 | 1.58 | 0.22 | 1.95 | 0.313 | 3.69 | 4.12 | 3.83 | 1.92 | 3.21 | 5.77 | 5.5 | 1.43 | 1.46 | 1.08 | 2.87 | 6.85 | 2.54 | 0.357 | 1.72 |
| AGAATGAGGTTATTAAAATCAGGGAATTGCGGTC | 1.11 | 1.04 | 0.0738 | 1.21 | 0.192 | 2.3 | 1.02 | 1.43 | 0.509 | 0.902 | 3.19 | 2.38 | 0.973 | 0.541 | 0.649 | 1.13 | 0.34 | 1.44 | 0.843 | 1.25 |
| CGAACAAGGTCAAGGACAGTGAATCTCCGCACGC | 7.13 | 5.06 | 0.53 | 3.78 | 0.377 | 5.74 | 5.98 | 5.82 | 2.42 | 4.59 | 4.85 | 4.49 | 1.31 | 0.251 | 2.38 | 3.97 | 0.628 | 4.74 | 0.971 | 5.2 |
| ACTAGGAGGCCAAGTTTGGGTCACTCAAACAAAG | 0.516 | 0.308 | -0.0463 | 0.967 | -0.287 | 1.36 | 0.296 | 0.511 | -0.488 | -0.0404 | 1.22 | 1.95 | -0.886 | -1.06 | 1.15 | 1.22 | 0.347 | 1.83 | 0.176 | 2.43 |
| TCCTATAGGTAAAGGTGAAAGTCGAACGATATGA | 1.05 | 1.25 | -0.0559 | 1.25 | -0.199 | 3.07 | 2.77 | 3.93 | 3.81 | 3.96 | 2.74 | 3.09 | 0.482 | 0.679 | 0.768 | 1.12 | -0.316 | 1.49 | 0.203 | 1.96 |
| TCATATAGGTAAAGGTGAAAGTCGAACGATATGA | 0.768 | 1.27 | -0.00869 | 1.05 | -0.112 | 3.41 | 4.01 | 4.55 | 4.42 | 4.75 | 3.76 | 4.23 | 1.81 | 1.2 | 1.04 | 1.13 | -0.047 | 1.71 | 0.402 | 2.1 |
